Assay outcomes deposited in PubChem by several laboratories.
Bcl-B Bim block – human Bim-Bcl-B interaction inhibition; inhibition, % at 10 µM; 190,000 tested, 0.073% active; bead-based flow cytometry, Bim peptide-Bcl-B binding; AID 951; Q9HD36;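 also: 0% = tracer peptide without compound and 100% = reference inhibitor peptide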
Target sequence (Q9HD36 whole entry, looked up): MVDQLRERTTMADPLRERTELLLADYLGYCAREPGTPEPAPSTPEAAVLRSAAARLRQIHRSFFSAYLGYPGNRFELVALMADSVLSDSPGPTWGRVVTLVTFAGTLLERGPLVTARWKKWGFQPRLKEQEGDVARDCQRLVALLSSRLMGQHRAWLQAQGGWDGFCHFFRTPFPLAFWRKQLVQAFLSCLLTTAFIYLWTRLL
Bim-Bcl-2 – disrupts Bim peptide binding to human Bcl-2; Bead-based flow cytometry, Bim peptide-Bcl-2 binding; inhibition, % at 10 µM; 190,000 tested, 0.06% active; in the data active = inhibition above about 40%;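 also: 0% = no compound wells with probe peptide and 100% = reference peptide inhibitor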
PKD1 inh – blocks activity of human protein kinase D1; Q15139; PKD1 kinase fluorescence polarization assay; inhibition, % (no concentration beside the values); 200,000 tested, 0.056% active; AID 797; in the data active = inhibition above about 50%
Bim-Bcl-XL – disrupts Bim peptide binding to human Bcl-XL; inhibition, % at 10 µM; 190,000 tested, 0.04% active; bead flow cytometry, fluorescence
Bfl-1 Bim block – disrupts Bim binding to human Bfl-1; Q16548; Bead-based flow cytometry, Bim-Bfl-1 binding inhibition; inhibition, % at 10 µM; 190,000 tested, 0.12% active; AID 1008;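 also: 0% = wells without compound plus tracer and 100% = blocker peptide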
Target sequence (Q16548 whole entry, looked up): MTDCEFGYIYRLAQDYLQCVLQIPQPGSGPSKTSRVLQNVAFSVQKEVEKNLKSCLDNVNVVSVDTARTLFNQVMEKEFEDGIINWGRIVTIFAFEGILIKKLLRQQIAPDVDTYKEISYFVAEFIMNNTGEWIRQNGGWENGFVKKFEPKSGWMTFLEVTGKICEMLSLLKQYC
Bcl-W Bim block – disrupts Bim peptide binding to human Bcl-W. Q92843. bead-based flow cytometry. inhibition, % at 10 µM. 190,000 tested, 0.02% active. AID 952;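 also: 0% = bound tracer without compound and 100% = peptide blocker; higher means less fluorescent Bim peptide bound to Bcl-W beads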
Active calls of the source: *; . = no result given. In the library only some 0.26% were active in any assay of this set; here they are far more common. Rule as the data show it, unless noted: active = inhibition above about 40%.

SMILES	Bcl-B Bim block	Bim-Bcl-2	PKD1 inh	Bim-Bcl-XL	Bfl-1 Bim block	Bcl-W Bim block
C=CCn1c(=O)c(C(=O)Nc2ccccc2S(N)(=O)=O)c(O)c2ccccc21	-3	0	-4	-3	-2	2
CCN1C(=O)/C(=C/C=C2\C=CN(CC)c3ccccc32)SC1=S	-11	23	6	10	50*	21
O=C(NC1CCCCC1)Sc1ccc(Cl)cc1	-4	-3	-10	-5	-10	-3
O=C(Nc1ccccc1Oc1ccccc1)c1ccccc1F	-1	3	0	-4	1	1
c1ccc2cc(CSCc3nc4ccccc4[nH]3)ccc2c1	-9	-9	0	-12	-3	-6
CCc1nc2sc3c(O)cc(=O)[nH]c3c2cc1C	-7	-6	6	-1	-2	0
CCN1C(=O)/C(=C2/C=CC=CN2C)SC1=S	-5	-8	-9	-18	-13	0
Cc1cc(N/C(=N/S(=O)(=O)c2ccc(F)cc2)c2ccccc2)n(-c2ccccc2)n1	-2	-1	-2	-2	-2	-2
OCCN1CCN(CCCc2c3c(cc4c2CCC4)CCC3)CC1	61*	21	-16	32	13	32
O=C(COc1ccc(Br)cc1CNC1CCCCC1)NCCc1ccccc1	67*	78*	1	1	54*	-7
CC(C)(C)NC(=O)CCN(/N=C/c1ccc([N+](=O)[O-])o1)C1=NS(=O)(=O)c2ccccc21	27	22	-2	53*	19	36
CCOc1c(Cl)cc(CNc2ccc(N3CCCC3)cc2)cc1OC	-11	12	-9	1	41*	15
COc1cc(Cl)c(C)cc1NC(C)C(=O)Nc1cc(C(F)(F)F)ccc1N1CCOCC1 (configuration not stated)	-4	1	-4	-6	-3	-5
O=C(/C=C/c1ccccc1Cl)c1ccccc(=O)c1O	2	42*	6	31	54*	38
Cc1cc(NC(=O)CCC(=O)N(Cc2ccco2)C(C(=O)NCC2CCCO2)c2ccncc2)no1 (configuration not stated)	-7	-6	74*	-1	-5	-1
O=C(NCCO)c1ccc2nc(-c3ccco3)c(-c3ccco3)nc2c1	5	18	-3	12	54*	28
CCC(Sc1ccc2nnc(-c3cccnc3)n2n1)C(=O)O (configuration not stated)	-6	-5	-6	-3	-9	1
CCCn1nnnc1SCC(=O)N1CCN(C(=O)c2ccco2)CC1	-5	-7	0	-8	-15	0
O=C(OCC(=O)c1ccc[nH]1)c1ccccc1	74*	79*	-10	2	52*	1
O=C(Nc1ccc(N2CCOCC2)cc1)Nc1ccc2nc(-c3ccco3)c(-c3ccco3)nc2c1	0	5	-6	6	29	14
COC(=O)c1ccc(/C=N\NC(=O)CC(=O)NCCc2ccccc2)cc1	-4	0	-11	-3	-6	-2
Cc1cc(NC(=O)CCCC(=O)NCc2ccccc2)no1	43*	51*	2	1	27	0
Cc1ccc(/C=C/C(=O)c2ccccc(=O)c2O)c(C)c1	-28	23	-15	7	32	15
CCS(=O)(=O)c1ccc2c(c1)N(S(C)(=O)=O)CC(C(=O)NN)O2 (configuration not stated)	-2	-5	-1	-4	-4	-3
CCOCCCNc1nc(C)nc2c1nnn2Cc1c(F)cccc1Cl	-1	-4	-7	1	-5	-1
SMILES	Bcl-B Bim block	Bim-Bcl-2	PKD1 inh	Bim-Bcl-XL	Bfl-1 Bim block	Bcl-W Bim block
COc1ccc(CN/C(C)=C(/C#N)C(N)=O)cc1OC	-6	-5	-8	-1	-9	0
Cc1ccc(C)c(NC(=O)C(=O)NCc2ccccn2)c1	27	34	-8	46*	49*	33
CNc1ccc(Br)cc(C(=O)/C=C/c2cc(OC)ccc2OC)c1=O	-21	25	-9	26	42*	22
Cc1ccc(Sc2c(C#N)c(-c3ccccc3)nn2C)cc1	68*	78*	-11	8	47*	10
CCCc1cc(=O)[nH]c(SCc2ccccc2)n1	-5	-6	-5	-4	-18	-2
CNCc1ccccc1Sc1ccc(O)c(O)c1	1	17	11	6	46*	21
CCNc1ccc2noc3c2c1C(=O)c1ccccc1-3	0	1	41	0	2	0
CCOC(=O)C1=C(CC)Nc2ccccc2N=C1NC(=O)c1ccc(S(=O)(=O)N2CCOCC2)cc1	75*	78*	-11	4	57*	0
O=c1nc2c(O)cccn2c2c1c(=O)[nH]c1ccccc12	4	24	7	47*	36	32
Cn1nc(CSc2ccccc2)c(C=O)c1Cl	-6	-3	1	-1	-8	-2
CC[C@@H](C)C(N)c1cn([C@@H](CCC(=O)O)C(=O)N2CCNCC2)nn1 (some centres not stated)	-3	0	6	-2	-3	-5
C#CCOC(=O)C(NC(=O)c1ccccc1)=C1CCCCC1	-23	-14	6	0	-11	3
COc1ccc(C(=O)Nc2ccc(C(=O)OCC(=O)c3cccc4ccccc34)cc2)cc1	83*	.	-7	15	20	24
CCCOc1ccc(C2c3c(oc4ccccc4c3=O)C(=O)N2CCCN2CCOCC2)cc1 (configuration not stated)	-3	-3	-15	0	-7	3
O=C(Nc1cccc(Cl)c1)Nc1ccc(Cl)cn1	72*	77*	-2	30	51*	18
O=C1/C(=C\c2ccc(-c3ccccc3Cl)o2)SC(=S)N1CC1CCCO1 (configuration not stated)	-3	45*	-8	28	17	18
C#CCOCCOCCOCCNc1nc(N2CCN(C(=O)[C@H](CCCCN)n3cc([C@@H](N)C(C)CC)nn3)CC2)nc(N2CCN(C(=O)[C@H](Cc3cc4ccccc4[nH]3)n3cc([C@@H](N)CC(C)C)nn3)CC2)n1 (some centres not stated)	-5	0	14	3	-6	-1
Cc1cc[n+]2cc(-c3cccc([N+](=O)[O-])c3)c(-c3cccc([N+](=O)[O-])c3)cc2c1	43*	12	0	8	10	14
CC(=O)OCCNc1cc(Sc2nc3ccccc3[nH]2)c2nonc2c1[N+](=O)[O-]	0	2	10	0	44*	9
Cc1cccc2cc(-c3ccccc3)c(-c3ccccc3)c[n+]12	15	8	-4	2	3	1
Cc1nc(SCC2(C)CC2(Cl)Cl)n[nH]1 (configuration not stated)	5	3	1	0	5	-1
